G9a block: blocks human histone lysine methyltransferase G9a | Q96KQ7 | G9a H3K9 monomethylation, AlphaScreen, 2 h | Potency, µM (highest dose often 102 µM), for inactives: at the top dose activity, negative = inhibition, hits mostly inhibitors | 350,000 compounds, 8.8% hits | AID 504332; further: on the % scale 0 is the no-effect control and ±100 the full control effect; nearly all actives have a fitted effect of over 75% in size
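AlphaScreen read-out: biotin-H3K9 peptide (500 nM) methylation by 20 nM enzyme with 20 uM SAM, 2 h at room temperature after 15 min compound preincubation; anti-monomethyl H3K9 antibody plus donor/acceptor beads, 10 min dark.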
HP1b chromo inh: blocks HP1-beta chromodomain binding to methylated histone tails | P83916 | AlphaScreen HP1-beta / biotin-H3K9me3 peptide binding | Potency, µM (highest dose often 114 µM), inactives show top-dose activity change, negative = inhibition, actives largely listed as inhibitors | 390,000 compounds, 0.56% hits | AID 540317; further: nearly all actives have a fitted effect of over 70% in size
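HP1-beta protein (50 nM final) preincubated 30 min at room temperature with biotinylated H3(1-18)K9me3 peptide (50 nM) in PBS pH 7.4, 0.01% Tween-20, then compound added for 30 min. AlphaScreen streptavidin donor/nickel chelate acceptor beads (10 ug/mL final), 30 min dark, luminescence read.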
Sfp PPTase inh: Sfp phosphopantetheinyl transferase inhibition. Biochemical Sfp PPTase activity, qHTS. AID 1490. 310,000 compounds, 3.5% hits. Potency, µM, for inactives: largest response in the series, negative = inhibition, hits mostly inhibitors;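 further: the enzyme is Sfp with the accession as filed and its product quenches rhodamine fluorescence; 0% = enzyme reaction without inhibitor and -100% = no enzyme wells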
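With Hepes-Na pH 7.6 buffer containing 10 mM MgCl2, Sfp (15 nM) modified BHQ-2-YbbR (12.5 uM) using rhodamine-CoA (5 uM). Two reads 30 minutes apart at 525/598 nm yielded each well's rate.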
JMJD2A Tudor: blocks the human JMJD2A Tudor domain; Potency, µM (doses to about 114 µM), for inactives: top-dose activity change, negative = inhibition, hits mostly inhibitors; O75164; AlphaScreen JMJD2A-Tudor / H3K4me3 peptide binding; 390,000 compounds, 4.4% hits; AID 504339; further: on the % scale 0 is the no-effect control and ±100 the full control effect; nearly all actives have a fitted effect of over 50% in size
BAZ2B block: blocks human BAZ2B. Q9UIF8. AlphaScreen BAZ2B-H3K14Ac peptide displacement. Potency, µM (doses to about 114 µM), inactives show at the top dose activity change, negative = inhibition, actives largely listed as inhibitors. 360,000 compounds, 4.4% hits; further: on the % scale 0 is the no-effect control and ±100 the full control effect; nearly all actives have a fitted effect of over 60% in size
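Compounds, titrated to a top concentration of 110 uM, were incubated 30 min at room temperature with preformed BAZ2B/acetyl-K14 H3 peptide complex (50 nM each). Proximity signal was measured by AlphaScreen after 20 min with beads.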
TDP1 block: TDP1 (human) enzyme inhibition. recombinant TDP1, AlphaScreen DNA substrate cleavage. Potency, µM (doses to about 130 µM), inactives show at the top dose activity change, negative = inhibition, most hits filed as inhibitors. 350,000 compounds, 0.28% hits. AID 485290; further: on the % scale 0 is the no-effect control and ±100 the full control effect; nearly all actives have a fitted effect of over 40% in size
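Recombinant human Tdp1 (E. coli-expressed, 1 nM final) preincubated with compounds 15 min at room temperature, then 5'-biotin/3'-phosphotyrosine-FITC DNA substrate (15 nM final) added for 5 min. AlphaScreen beads (10 ug/ml final) added 10 min; cleavage lowers signal.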
Active calls of the source: *; ? = inconclusive; . = not tested or not shown; [ ] = dose if it differs, or a comment. In the library only some 12% were active in any assay of this set; here they are far more common. The call rests on the fitted dose curve; in most records, active means well fitted curve in the direction sought with a large enough effect; inconclusive means small, poorly fitted or top-dose-only effect, or another doubt; inactive means no such curve, though single readings can be large; an effect the other way counts as inactive or inconclusive. Potency means the concentration at half of the fitted maximal effect.

SMILES | G9a block | HP1b chromo inh | Sfp PPTase inh | JMJD2A Tudor | BAZ2B block | TDP1 block
CC(CN1CCN(C)CC1)OC(=O)c1ccccc1Cl (centres undefined) | 50µM* | 26% | -8% | 79µM* | ? | 5%
CCOC(=O)c1c(O)c2c(n(Cc3ccco3)c1=O)CCCC2 | -4%[59 µM] | 25% | -6% | -10% | 1% | 5%
O=C(COC(=O)C1C2CC3OC(=O)C1C3C2)Nc1ccc(F)cc1 (centres undefined) | -6% | 53% | 10% | -8% | -15% | 1%
Cc1c(C(=O)NCCc2ccc(Cl)cc2)sc2nc3n(c(=O)c12)CCCC3 | ? | 53% | . | -33% | 40µM* | 10%
O=C(O)c1ccc(S(=O)(=O)NC2CCCCCC2)cc1 | -31% | 42% | 13% | -6% | -25% | 7%
C[C@H](NC(=O)c1ccco1)C(=O)Nc1nnc(SCc2ccccc2)s1 | . | 26% | . | 0% | . | 2%
COCc1nnc(NC(=O)C2CC(=O)N(C3CCCCC3)C2)s1 (centres undefined) | . | 6% | -9% | 6% | -12% | 2%[56.1 µM]
CCOc1ccc(C(=O)C(C)OC(=O)Cn2[nH]c(=O)c3ccccc3c2=O)cc1 (centres undefined) | . | 7% | 6% | -12% | -13% | 0%
Oc1c(CN2CCOCC2)cc(COCc2ccccc2)c2cccnc12 | ? | 6% | 22% | 25µM* | 11µM* | 7%
O=C(c1cc(Br)c[nH]1)N1CCSCC1 | 22% | 21% | 7% | -13% | 5% | .
COc1cc(C(=O)NC(=S)NNC(=O)c2ccc3c(c2)OCO3)cc(OC)c1OC | 35µM* | 9% | 10% | -13% | -5% | 9%
O=C(N/N=C/c1ccccn1)c1ccccc1 | ? | 14% | ? | ? | -4% | 0%
COc1cccc(NS(=O)(=O)c2ccc3c(c2)CCN3C(C)=O)c1 | 46% | 28% | 3% | -5% | -1% | .
Cc1cc(C)c2c(n1)sc1c(O)cc(=O)[nH]c12 | -27%[12.7 µM] | 15% | ? | -23% | -37% | 22µM*
CCOC(=O)Cc1csc(NC(=O)NC2(C(F)(F)F)Oc3cc(Cl)c(Cl)cc3O2)n1 | 13µM* | 3% | ? | ? | ? | -9%
O=C1N(Cc2cccnc2)C[C@@H]2C[C@@H](c3ccccc3C#Cc3ccccc3)N3CCC[C@@]123 | 50µM* | 32% | -9% | -26% | -20% | 5%
CCc1ccc(Nc2nc3c(S(=O)(=O)c4cccc(Cl)c4)nnn3c3ccsc23)cc1 | 6%[59 µM] | 18% | . | 3% | -14% | -3%
CC(C)(C)OC(=O)N[C@@H](Cc1ccccc1)c1nnc(SCC(=O)O)o1 | ? | 18% | 13% | -26% | -31% | 5%
COc1ccc(C2(CNC(=O)/C=C/c3ccco3)CCCC2)cc1OC | ? | 11% | 22µM* | -25% | ? | 6%
CC1CCC/C(=N\NC(=O)Nc2ccccc2)C1 (centres undefined) | 40µM* | 29% | 5% | -1% | 11% | 3%
Cc1nc(Nc2ccc(Cl)cc2Cl)sc1C(=O)Nc1ccccc1 | 21%[59 µM] | 17% | 8% | -10% | -4% | 3%
COCC(=O)N1CCC2(CCCN(C(=O)Nc3ccc(OC)cc3)C2)CC1 | -1%[12.7 µM] | . | 20% | . | . | .
COc1ccc(Nc2nc(-c3c(C)nc4ncccn34)cs2)cc1 | 18µM* | -1% | 18µM* | ? | ? | 1%
C/C(=C\c1ccccc1)CN1CCC(C(=O)N2CCC(C)CC2)CC1 | 10µM* | -30% | -10% | -1%[11.4 µM] | ? | 1%
O=C(COC(=O)C1CCN(S(=O)(=O)c2cccs2)CC1)c1cc2ccccc2o1 | 8.9µM* | 47% | 8% | -5% | -9% | 1%
SMILES | G9a block | HP1b chromo inh | Sfp PPTase inh | JMJD2A Tudor | BAZ2B block | TDP1 block
CC(=O)NC(=S)Nc1ccc(NC(=O)COc2ccc(Cl)cc2Cl)cc1 | -2%[12.7 µM] | 33% | -4% | -17% | 30% | 2%
Cc1ccc(C(=O)NNC(=O)CSc2nc(N)cc(N)n2)cc1 | -7%[59 µM] | ? | 32µM* | -17%[57.1 µM] | 3% | 8%
CC(C)(C)c1cc(CCC(=O)NNC(=S)NC(=O)c2ccccc2)cc(C(C)(C)C)c1O | 28µM* | 8% | 56µM* | ? | -34% | 9%
CC(C)(C)NC(=O)C(=O)NNC(=O)c1ccco1 | -31% | 51% | 79µM* | -18% | 56µM* | 5%
Cc1c(Cl)cccc1NC(=O)c1ncoc1-c1ccco1 | 6%[12.7 µM] | 16% | . | 18% | -9% | -9%
COC(=O)c1c(NC(=O)Cc2ccccc2)sc2c1C(C(=O)OC)CC2 (centres undefined) | 40µM* | -8% | 79µM* | -13% | ? | 8%
NS(=O)(=O)c1cc(-c2nn[nH]n2)c(NCc2cccs2)cc1Cl | -22%[12.7 µM] | . | 23% | . | . | .
CCN(CC)c1ccc(C=Nc2ccccc2)c(O)c1 | ? | ? | -29% | -35% | -38% | 2%
CCN1CCN(C2=C(NS(=O)(=O)c3ccc(Br)cc3)C(=O)c3ccccc3C2=O)CC1 | 45µM* | -17% | -13% | ? | 45µM* | 9%
COc1ccccc1/C=C/C=N/N1CCN(c2ccccn2)CC1 | 23%[0.501 µM] | ? | -18% | ? | 50µM* | 6%
COc1ccc(Oc2ncc3nc(-c4cccc(C#N)c4)c(=O)n(C)c3n2)cc1 | 5%[0.501 µM] | . | 14% | . | . | .
COc1ccc(NC(=S)Nn2cnnc2)cc1OC | 4µM* | ? | 20µM* | 18µM* | -33% | -2%
O=C(Nc1sc2c(c1C(=O)O)CCC2)c1ccc(F)cc1 | 40µM* | 19% | -6% | -19% | ? | 2%
COc1ccc(CCn2c(=O)c3ccccc3n(CC(=O)Nc3cccc(C)c3)c2=O)cc1OC | -3%[59 µM] | 28% | . | -7% | 2% | 2%

Assay outcomes from PubChem BioAssay.
